The results in this text go back to PubChem BioAssay (NCI).

About 83,000 compounds went through this panel and 20% of them were active in at least one assay; those are over-represented in the sample as a whole.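 Step 1: grow cells in 96-well plates. Step 2: add test compound at a single concentration. Step 3: incubate 48 h. Step 4: record percent growth.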 Unmarked numbers belong to inactive results. Active and inactive are the calls of the source. Rule for the calls: active = growth percent below 10; inactive = the rest.

Holding throughout (assay): NCI-60 one-dose screen, 48 h (100 = growth as untreated, 0 = no growth, -100 = all killed)
Holding throughout (details): 10 µM unless noted

Test [1] has as its system SR leukemia.
Test [2] concerns RPMI-8226 leukemia.
Test [3] concerns OVCAR-8 ovarian.
In test [4] the test system is OVCAR-5 ovarian.
For test [5], the system named is OVCAR-4 ovarian.
The subject of test [6] is IGROV1 ovarian.
Test [7] relates to OVCAR-3 ovarian.
In test [8] the test system is HS 578T breast.
Test [9] concerns NCI/ADR-RES ovarian.
Test [10] concerns SK-OV-3 ovarian.

As for `C=C(CNCCc1ccc(O)cc1)[C@@H]1CC[C@]2(CO)CC[C@]3(C)[C@H](CC[C@@H]4[C@@]5(C)CCC(=O)C(C)(C)[C@@H]5CC[C@]43C)[C@@H]12`, the growth is -24.9% (active) in test [1]; -12.2% (active) in test [2]; -70.3% (active) in test [3]; 90% in test [4]; 58.1% in test [5]; 30.9% in test [6]. Besides, the growth in test [7] was 39.7%; in [8] it was 51.9%; in test [9], 33%.

With `CC1(C)OB(O)c2cc(-c3nc4ccc5[nH]ncc5c4c4c3CCCC4)ccc21`, the growth in test [1] is 24.5%; in [2], 28.1%; in test [3], 46.3%; in test [4], 105%; in [5], 67.1%; in test [10], 33.1%. Further, the growth is 38.7% in [6], 94.6% in test [7], 68.7% in test [8] and 61.8% in test [9].

On to `CN1CCN(CCOc2ccc(-c3cnc4c(-c5ccc(F)cc5)cnn4c3)cc2)CC1`, for which the growth in [1] was 1.31% (active); in test [2], 27%; in test [3] it was 58.1%; in test [4] it was 83.4%; in test [5], 49%; in test [6] it was 48.2%. For the same molecule, the growth in test [7] is 28.4%; in [8], 56.7%; in [9], 76.5%.

Take `CNC(=O)c1cc(Oc2ccc3c(c2)sc2nc(-c4ccc(OC)cc4)cn23)ccn1`: the growth was 38% in [1]; 20.2% in test [2]; 52.4% in test [3]; 36% in test [4]; 65.8% in [5]; 83.3% in [6]. The growth is 4.08% (active) in test [7], 76.8% in [8] and 71.3% in test [9].

Consider `Cc1ccc(S(=O)(=O)OCCCOS(=O)(=O)c2ccc(C)cc2)cc1`, for which the growth was 82.4% in test [1]; 76.2% in [2]; 90% in [3]; 125% in test [4]; 100% in test [5]; 76.1% in test [6]. Further, the growth in [7] is 107%; in [8], 99.8%; in test [9], 116%.

Turning to `O=C(/C=C/c1ccccc1)c1ccc(Nc2nc(Nc3ccc(F)cc3)nc(Nc3ccc(Cl)cc3)n2)cc1`, the growth was 78.2% in [1]; -9.92% (active) in test [2]; 58.4% in test [3]; 102% in [4]; 90.8% in test [5]; 90.8% in test [6]. For the same molecule, the values for the growth in [7], in [8] and in test [9] were 80.2%, 99.7% and 76.7%, respectively.

In the case of `O=c1nc(-c2ccccc2)c2cc(-c3ccc(C(F)(F)F)nc3)ccc2[nH]1`, the growth in [1] was 93.2%; in test [2] it was 91.3%; in test [3], 106%; in [4] it was 97.6%; in test [5], 108%; in test [10], 105%. The growth in test [6] was 111%; in [7], 96%; in test [8], 95.7%; in test [9] it was 98.4%.

As for `COc1cc(OC)c2sc(-c3ccc(-n4cncc4-c4cc(OC)c(OC)c(OC)c4)cc3)nc2c1`, the growth was 17.3% in test [1]; 27.3% in test [2]; 76.1% in test [3]; 81.3% in test [4]; 50.2% in test [5]; 63.9% in [6]. Besides, the growth in test [7] is 35.1%; in test [8], 62.2%; in test [9], 60.6%.

`N#Cc1cncc(-c2ccc3ncnc(Nc4cccc(Cl)c4)c3c2)c1`: the growth in test [1] is 74.3%; in test [2], 80.3%; in [3], 49.1%; in [4], 85%; in test [5], 41.5%; in [6], 45.1%. Moreover, the growth in test [7] was 58%; in [8], 61.2%; in [9], 72.8%.

As for `CC(=O)ON1CCCC(P(=O)(OCCSC(=O)C(C)(C)C)OCCSC(=O)C(C)(C)C)C1=O` (stereo not given), the growth in test [1] is 6.15% (active); in [2], -17.3% (active); in test [3], 10.7%; in [4], 89.2%; in [5], 29.7%; in test [10], 38.6%. The growth in [6] was 16.3%; in [7] it was 10.4%; in [8] it was 19.6%; in test [9], 13.2%.

For `Oc1c(CN2CCC(N3CCCCC3)CC2)cc(Cc2cc(CN3CCC(N4CCCCC4)CC3)c(O)c3ncccc23)c2cccnc12`, the growth in test [1] was 12.1%; in test [2], 25.4%; in [3], 30.1%; in [4] it was 42.1%; in test [5], 20.7%; in test [6] it was 22.9%. Also, the growth in [7] is 11.1%; in [8] it was 52.8%; in [9], 48.4%.

Take `CC(C)CCN(CCC(C)C)CC(O)c1cc2c(c3ccccc13)CCCC2` (stereo not given): the growth in [1] is 11.8%; in test [2] it was 49.3%; in test [3], 81.6%; in test [4] it was 71.5%; in test [5], 78.2%; in test [6] it was 64.2%. The growth in [7] is 85%; in [8] it was 80.6%; in test [9], 71.8%.

Turning to `CCOC(=O)c1c(C)c2c(n1Cc1ccccc1)CSCC2=O`, the growth was -2.43% [100 µM] (active) in [1]; -5.25% [100 µM] (active) in [2]; 17.7% [100 µM] in [3]; 33.6% [100 µM] in test [4]; 11.8% [100 µM] in [5]; 32.6% [100 µM] in test [6]. The growth in test [7] is -2.49% [100 µM] (active); in test [8], 46.8% [100 µM]; in test [9] it was -5.65% [100 µM] (active).
